This note sets out measurements from PubChem BioAssay AID2240 (Broad Institute, 2010).

One may read the inhibition as the drop in the measured response relative to a control, in per cent.

Among all 37,000 compounds or so, about 100 (0.27%) were called active. This is one part of a sample in which actives are shown more often than they occur. A number with no mark means an inactive call. Cut-off read from the data, not from the text of the source: active = inhibition above about 85%; inconclusive = no clear call, values can overlap the other calls; inactive = below about 68%.

This experiment can be described thus: inhibitors of MITF, primary screen, MITF inhibitor project, cell-based, luminescence (AID 2240).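 Note: human melanocyte line stably carrying TRPM1 promoter luciferase reporter.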 The settings on record: TRPM1 promoter luciferase, 24 h, stronger effect = higher value, concentration not given here.
For the compound `c1ccc2c(c1)[I+]c1ccccc1-2`, the inhibition was 90% (active). The figure for `Cc1ncsc1CCCl` is -1.18%; for `CC(C)c1c(CN(C)C(C)Cc2ccccc2)n(C)n(-c2ccccc2)c1=O` (stereo not given) it is 20.5%.

Take `CN(C)C(=O)Oc1cc(OC(=O)N(C)C)cc(C(O)CNC(C)(C)C)c1` (stereo not given): the inhibition is -14.7%.

For `c1cncc(CNCCc2c[nH]c3ccccc23)c1`, the inhibition was 1.76%. The figure for `CN[C@@H]1C[C@H]2O[C@@](C)([C@@H]1OC)n1c3ccccc3c3c4c(c5c6ccccc6n2c5c31)C(=O)NC4` is 106% (active). The figure for `CCCCC/C=C\C/C=C\C/C=C\CCCCCCC(=O)NCCO` is -1.85%; for `CCCN(C/C=C/I)C1CCc2ccc(O)cc2C1` (stereo not given) it is -11.9%. In the case of `COc1ccccc1N1C(=O)NC(=O)C(CCc2ccncc2)(Cc2cccc3ccccc23)C1=O` (stereo not given), the inhibition was 7.09%. In the case of `COC1=CC23CCN(C)[C@H](Cc4cc(OC)c(OC)cc42)C3=CC1=O`, the inhibition was 2.51%. The figure for `C[C@H]1O[C@@H](O[C@H]2CC[C@]3(CO)C4CC[C@]5(C)[C@@H](C6=CC(=O)OC6)CC[C@]5(O)[C@@H]4CC[C@H]3C2)[C@H](O)[C@H](O)[C@@H]1O[C@@H]1O[C@H](CO)[C@@H](O)[C@H](O)[C@H]1O` (stereo not given in full) is 10.7%; for `COc1ccc(CNCc2nc3ccccc3c(=O)n2-c2ccc(F)cc2)cc1` it is 8.31%. The figure for `CC=C1CN2C3CC1C1(C(=O)OC)C2CC2(c4ccccc4N(C)C32)C1O` (stereo not given) is 4.01%.

For the compound `C[C@H]1CCC/C=C/C2C[C@H](O)C[C@H]2[C@H](O)/C=C\C(=O)O1` (stereo not given in full), the inhibition is 108% (active). Regarding `COc1ccc2[nH]cc(CCNCc3ccc(Br)cc3)c2c1`, the inhibition was -13.8%.
